RecA intein inh – blocks M. tuberculosis RecA intein splicing. 290,000 compounds, 0.75% hits. inhibition, % (no concentration beside the values). cell-free RecA intein splicing, fluorescence. P9WHJ3; in the data active = inhibition above about 30%
Target sequence (P9WHJ3 whole entry, looked up): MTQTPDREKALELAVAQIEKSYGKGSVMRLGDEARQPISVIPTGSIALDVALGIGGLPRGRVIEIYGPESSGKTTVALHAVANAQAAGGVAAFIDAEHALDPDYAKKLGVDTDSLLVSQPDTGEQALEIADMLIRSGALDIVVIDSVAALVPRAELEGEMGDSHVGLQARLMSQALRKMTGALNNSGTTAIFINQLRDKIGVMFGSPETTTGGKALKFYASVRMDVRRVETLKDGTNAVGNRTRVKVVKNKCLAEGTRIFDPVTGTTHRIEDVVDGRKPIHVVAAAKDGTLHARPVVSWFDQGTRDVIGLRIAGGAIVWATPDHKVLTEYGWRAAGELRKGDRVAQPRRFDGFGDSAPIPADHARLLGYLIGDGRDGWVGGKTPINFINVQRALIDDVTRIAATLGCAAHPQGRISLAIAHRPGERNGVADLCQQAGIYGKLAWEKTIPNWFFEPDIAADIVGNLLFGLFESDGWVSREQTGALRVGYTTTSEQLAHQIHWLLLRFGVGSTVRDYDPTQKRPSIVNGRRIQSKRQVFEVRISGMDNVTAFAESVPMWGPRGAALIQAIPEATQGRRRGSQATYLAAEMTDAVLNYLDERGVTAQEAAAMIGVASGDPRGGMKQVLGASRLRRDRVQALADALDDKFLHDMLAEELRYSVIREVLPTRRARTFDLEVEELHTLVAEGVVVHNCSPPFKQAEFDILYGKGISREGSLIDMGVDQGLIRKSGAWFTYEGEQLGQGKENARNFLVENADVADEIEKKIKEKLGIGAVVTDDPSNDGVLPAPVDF
Yp Topo-I inh – Y. pestis Topo-I inhibition via cleavage products; 360,000 compounds, 0.064% hits; activity, % at 10 µM; AID 504884; Y. pestis Topo-I cleavage product accumulation, plate reader; in the data active = activity above about 50%, passing the limit was not always enough
Mtb betalactam – beta-lactam sensitization of Mtb H37Rv | 330,000 compounds, 0.27% hits | M. tuberculosis H37Rv growth with meropenem, percent inhibition | inhibition, % at 25 µM; call rule not given here;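 also: growth measured after seven days incubation then overnight dye step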
Mtb BioA inh – blocks M. tuberculosis BioA enzyme activity | purified M. tuberculosis BioA enzyme, plate reader | inhibition, % at 9.99 µM | 360,000 compounds, 0.096% hits | AID 602481; in the data active = inhibition above about 40%
BJeLR viability – BJeLR cell viability loss. BJeLR (HRASV12) viability, CellTiter-Glo ATP luminescence, 48 h. inhibition, % (no concentration beside the values). 300,000 compounds, 0.17% hits. AID 1554; in the data active = inhibition above about 50%
CCHF vOTU inh-1 – CCHFV vOTU protease inhibition; Pep-AMC fluorescence; inhibition, % at 11.5 µM; 370,000 compounds, 0.55% hits
CCHF vOTU inh-2 – confirmation of CCHF virus vOTU protease inhibitors; shares compounds with CCHF vOTU inh-1; Recombinant CCHFV vOTU, Pep-AMC fluorescence; inhibition, % at 11.5 µM; 1,900 compounds, 17% hits
Hits are given with their value; – = inactive; · = no result given. Hits are enriched below; roughly 1.1% of the tested compounds scored in any of these assays. Rule as the data show it, unless noted: active = inhibition above about 30%; inactive = the rest.

SMILES	RecA intein inh	Yp Topo-I inh	Mtb betalactam	Mtb BioA inh	BJeLR viability	CCHF vOTU inh-1	CCHF vOTU inh-2
C[C@@H]1CN([C@H](C)CO)C(=O)c2cccc(NS(=O)(=O)c3ccc(F)cc3)c2O[C@H]1CN(C)Cc1ccncc1	·	·	·	–	·	·	·
O=C(C[C@@H]1CC[C@H](NC(=O)Nc2ccc(C(F)(F)F)cc2)[C@H](CO)O1)NCc1cc(F)cc(F)c1	·	·	·	–	·	·	·
Nc1cccc2c1C(=O)N(Cc1cccc(Cl)c1)C2=O	–	–	–	·	–	–	·
CC(C)NC(=O)N(C)C[C@@H]1Oc2c(NS(=O)(=O)c3cn(C)cn3)cccc2C(=O)N([C@@H](C)CO)C[C@H]1C	·	·	·	–	·	·	·
CC(C)C1NC2(C(=O)c3ccccc3C2=O)C2C(=O)N(c3ccc(F)cc3)C(=O)C12 (stereo unspecified)	–	–	–	–	–	52	–
Cc1ccc(NC(=O)c2ccccc2NS(=O)(=O)c2ccc(Cl)s2)cc1S(=O)(=O)N1CCOCC1	–	–	–	·	–	31	–
Cc1ccccc1-c1cnc2c(c1)C(=O)N([C@@H](C)CO)C[C@H](C)[C@@H](CN(C)C(=O)c1ccc(F)cc1)O2	·	·	·	–	·	·	·
CCc1c(C(=O)N/N=C/c2ccsc2)csc1C	–	–	–	·	–	30	–
COc1ccccc1C#Cc1ccc([C@@H]2[C@@H](CO)N3CCCCN(C(=O)C4CCCC4)C[C@H]23)cc1	·	·	·	–	·	·	·
CCCC[C@@H]1C=C(C(=O)O)[C@H](c2ccc(CC)cc2)N1S(=O)(=O)c1ccc(C)cc1	·	–	–	–	·	30	–
CCCCCCCCN1C(=O)[C@H](CC(=O)NCc2ccccc2)C[C@@]2(C(=O)OCC)CCCC=C12	·	·	·	·	·	33	–
NC(=O)C1(N2CCCCC2)CCN(C2CC(=O)NC2=O)CC1 (stereo unspecified)	–	–	–	–	–	31	–
CN(C)c1ccc(N/C=C/C(=O)c2ccccc2)cc1	–	–	–	–	–	60	–
C[C@H](CO)N1C[C@H](C)[C@@H](CN(C)C(=O)NC2CCCC2)Oc2cc(Br)ccc2S1(=O)=O	·	–	·	–	·	30	–
CS(=O)(=O)Nc1ccc2c(c1)[C@H]1C[C@H](CC(=O)NCC(F)(F)F)O[C@@H](CO)[C@H]1O2	·	·	·	–	·	·	·
O=C(O)CC1OCC=C2CN3CCC45c6ccccc6NC4C1C2CC35 (stereo unspecified)	–	–	–	–	–	–	·
COc1ccc(CN(C)C[C@H]2Oc3ccc(NS(C)(=O)=O)cc3CC(=O)N([C@@H](C)CO)C[C@H]2C)cc1	·	·	·	–	·	·	·
Cc1c(C=O)c(=O)n(-c2ccccc2)n1-c1ccccc1	–	–	–	–	–	32	–
N#Cc1cc2ccc(N3CCOCC3)cc2cc1C#N	–	–	–	–	–	73	–
Oc1ccccc1CNc1cccc2cccnc12	–	–	–	·	–	52	91
COc1ccc(C2CC(c3ccccc3OC(C)=O)=NN2C(=O)/C=C/c2ccccc2)cc1OC (stereo unspecified)	–	–	–	·	–	–	·
O=C(CCN1CCCCC1)NCC[C@@H]1CC[C@@H](NC(=O)C2CCOCC2)[C@@H](CO)O1	·	·	·	–	·	·	·
C=C[C@H](COC(C)=O)N(Cc1ccc(OC(C)=O)c(OC)c1)S(=O)(=O)c1ccc(Br)cc1	·	·	·	–	·	·	·
COC(=O)c1c(C)[nH]c(C(=O)C(C)OC(=O)C2CC(=O)N(CCc3ccccc3)C2)c1C (stereo unspecified)	·	–	–	–	·	33	–
COC(=O)[C@@]12C[C@@H](CC(=O)NCCCCc3ccccc3)C(=O)N(Cc3cccc4ccccc34)C1=CCC(C)(C)C2	·	·	·	·	·	30	–
SMILES	RecA intein inh	Yp Topo-I inh	Mtb betalactam	Mtb BioA inh	BJeLR viability	CCHF vOTU inh-1	CCHF vOTU inh-2
CN=C1c2cc3cc(OC)ccc3n2CCN1Cc1ccccc1	–	–	·	–	–	37	–
CCCCCCCCN1C(=O)[C@@H](CC(=O)N2CCN(C(=O)C3CC3)CC2)C[C@@]2(C(=O)OC)C1=C[C@H](C(C)(C)C)O[C@@H]2C	·	·	·	·	·	38	–
C/C(=N\NC(=O)c1ccccc1)c1cc2cc([N+](=O)[O-])ccc2oc1=O	·	–	–	·	·	–	·
C[C@H]1CN([C@@H](C)CO)C(=O)c2cc(N(C)C)ccc2O[C@H]1CN(C)C(=O)NC1CCCCC1	·	·	·	–	·	·	·
O=C(Cn1ncc2c3ccccc3n(Cc3ccc(F)cc3)c2c1=O)N1CCC2(CC1)OCCO2	–	–	–	–	–	·	·
O=S(=O)(N/N=C1/CC(c2ccccc2)Oc2ccccc21)c1ccc(Br)cc1 (stereo unspecified)	–	–	–	–	–	–	·
COc1ccc(S(=O)(=O)Nc2ccc3c(c2)CC(=O)N([C@@H](C)CO)C[C@@H](C)[C@@H](CN(C)S(=O)(=O)c2ccc(Cl)cc2)O3)cc1	·	·	·	–	·	·	·
Cc1ccc(NC(=O)Cc2ccc(Cl)c(Cl)c2)cc1S(=O)(=O)N(C)C	–	–	–	–	–	30	–
CCN1CCN(CC(=O)n2c3c(c4ccccc42)CC(C)CC3)CC1 (stereo unspecified)	–	–	–	–	–	–	·
COc1cccc(-c2ccc3c(c2)O[C@H](CN(C)C)[C@@H](C)CN([C@H](C)CO)S3(=O)=O)c1	·	·	·	–	·	·	·
O=C(C[C@H]1CC[C@@H]2[C@H](COC[C@H](O)CN2C(=O)c2ccncc2)O1)NC1Cc2ccccc2C1	·	·	·	–	·	·	·
COc1ccc(N/N=C(\C#N)C(=N)N2CCCCC2)cc1	–	–	–	·	–	–	·
CC(=O)N(/N=C1\Sc2ccccc2C1=O)c1cccc(C)c1	–	–	–	–	–	36	37
CN(C)c1ccc(N=Cc2cccn2C)cc1	–	–	–	–	–	42	–
Cc1ccc(S(=O)(=O)Nc2ccc3c(c2)C(=O)N(C)[C@H]2CC[C@@H](CC(=O)O)O[C@H]2CO3)cc1	·	·	·	–	·	·	·
CC(C)(C)NCCC(O)c1cc(C(F)(F)F)nc2c(C(F)(F)F)cccc12 (stereo unspecified)	·	–	·	·	·	30	–
CC(C)(C)OC(=O)N1CCCC(C(=O)Nc2cccc(C(=O)NCCCc3ccccc3)c2)C1 (stereo unspecified)	·	–	·	–	·	31	–
c1ccc(-c2nn3c(C4CCCCC4)nnc3s2)nc1	–	–	–	–	–	–	·
O=S1(=O)N=C(N(CCO)/N=C/c2ccccc2)c2ccccc21	–	–	·	·	–	–	·
Clc1ccccc1N=Nc1ccccn1	·	–	·	·	·	84	–
C[C@H]1CN([C@@H](C)CO)C(=O)c2cc(C#CC3CCCCC3)cnc2O[C@H]1CN(C)C(=O)Nc1ccccc1	·	·	·	–	·	·	·
O=C(CSc1nnc(-c2ccncc2)o1)Nc1nncs1	–	–	–	–	–	–	·
CCCCCCCCN1C(=O)[C@H](CC(=O)NCc2cccs2)C[C@@]2(C(=O)OC)CC(C)(C)CC=C12	·	·	·	·	·	–	·
Cc1cccc(C)c1-n1cccc1/C=C1/C(=N)N2C(=NC1=O)SN=C2S(C)(=O)=O	–	–	–	·	–	35	–
CCOC(=O)C1=C(C)NC(SCC(N)=O)=C(C#N)C1c1cccs1 (stereo unspecified)	–	–	–	·	–	–	·
CN(C)c1ccc(/C=C/C(=O)c2ccc(O)cc2)cc1	·	–	·	·	·	35	–
